IMPase cell inh: IMPase inhibition in cells. inhibition (IP1 accumulation), % at 46.1 µM. CHO-M1 cells, IP1 accumulation, HTRF TR-FRET ratio. 120,000 tested, under 10 active. P97697; active = well fitted curve in the direction sought with a large enough effect in the signal ratio, not every such curve was filed as active; inconclusive = small, poorly fitted or top-dose-only effect, or a change in a side signal; inactive = no such curve, though single readings can be large or run the other way; the % refers to the signal ratio;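 also: cells stimulated with carbachol in lithium chloride buffer; plate controls were DMSO basal wells for no effect and reference inhibitor wells for full effect; higher means more IMPase inhibition seen as more IP1 and lower FRET ratio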
Target sequence (P97697 whole entry, looked up): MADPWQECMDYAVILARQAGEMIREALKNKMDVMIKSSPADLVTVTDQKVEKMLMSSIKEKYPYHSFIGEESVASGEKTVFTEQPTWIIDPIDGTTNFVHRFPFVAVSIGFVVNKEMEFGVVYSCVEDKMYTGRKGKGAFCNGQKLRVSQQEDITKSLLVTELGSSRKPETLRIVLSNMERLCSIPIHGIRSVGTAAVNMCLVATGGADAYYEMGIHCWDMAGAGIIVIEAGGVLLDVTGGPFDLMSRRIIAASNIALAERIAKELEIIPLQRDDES
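CHO-M1 cells (CHO stably expressing M1 receptor), compound up to 46 uM final, stimulated with carbachol (50 uM as added) in buffer with 50mM LiCl, pH 7.4, 30 min at 37C. Cytosolic IP1 read by TR-FRET; AC50 from Hill fits.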
HPGD block: inhibitors of human 15-hydroxyprostaglandin dehydrogenase (HPGD); Potency, µM, for the others: top-dose activity change, negative = inhibition, actives largely listed as inhibitors; 4.3% of 150,000 active; purified HPGD, NADH fluorescence kinetic, PGE2 substrate; P15428; also: potency is read from the fitted curve at half-maximal effect
Target sequence (P15428 whole entry, looked up): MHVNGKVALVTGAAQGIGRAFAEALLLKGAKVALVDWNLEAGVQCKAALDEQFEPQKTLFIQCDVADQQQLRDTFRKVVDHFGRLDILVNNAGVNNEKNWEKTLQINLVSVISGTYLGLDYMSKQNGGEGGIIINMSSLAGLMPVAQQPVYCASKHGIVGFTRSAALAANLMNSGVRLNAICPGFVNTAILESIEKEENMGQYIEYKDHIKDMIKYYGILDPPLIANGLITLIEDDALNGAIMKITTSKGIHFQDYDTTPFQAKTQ
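NADH formation kinetics: reaction with 30 uM PGE2 and 1 mM NAD+ (final), 20 nM enzyme, Tris-HCl pH 8 with Tween 20, after 15 min compound preincubation at room temperature. Fluorescence change, last versus first of five reads.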
IMPase Li inh: cell-permeable IMPase inhibitors with lithium potentiation; CHO-M1 cells, IP1 TR-FRET (IP-One), carbachol + lithium; 0.35% of 210,000 active; Potency, µM (highest dose often 59.4 µM), for the others: at the highest dose activity, negative = IMPase inhibition, actives largely listed as inhibitors; active = well fitted curve in the direction sought with a large enough effect; inconclusive = small, poorly fitted or top-dose-only effect, or another doubt; inactive = no such curve, though single readings can be large; an effect the other way counts as inactive or inconclusive;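 also: IP1 builds up when IMPase is blocked and the TR-FRET signal falls; potency is read from the fitted curve at half-maximal effect; plate controls were basal vehicle for no effect and high inhibitor control for full effect; nearly all actives have a fitted effect of over 50% in size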
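Lithium-sensitised IP1 accumulation assay; M1-expressing CHO cells treated 30 min at 37C with compound. Competitive antibody detection by time-resolved FRET followed a 10 min room-temperature lysis step.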
12-hLO inh: blocks human 12-lipoxygenase activity; Potency, µM (series often up to 57.1 µM), for inactives: at the top dose activity change, negative = inhibition, actives largely listed as inhibitors; purified 12-hLO, xylenol orange hydroperoxide absorbance; P18054; AID 1452; 0.12% of 150,000 active; active = well fitted curve in the direction sought with a large enough effect; inconclusive = small, poorly fitted or top-dose-only effect, or another doubt; inactive = no such curve, though single readings can be large; an effect the other way counts as inactive or inconclusive; also: potency is read from the fitted curve at half-maximal effect; nearly all actives have a fitted effect of over 55% in size
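Lipoxygenase turnover measured by absorbance at 573 and 405 nm after Fe-XO development. Human 12hLO 150 nM, arachidonate 40 uM, pH 7.0 Hepes buffer with detergent; 15 min compound preincubation, 30 min reaction.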
ALDH1A1 block: ALDH1A1 (human) enzyme inhibition. P00352. Purified ALDH1A1, NADH fluorescence, propionaldehyde substrate. Potency, µM (top dose mostly 75.3 µM), for inactives: at the top dose activity, negative = inhibition, usual class: inhibitors. 7.3% of 220,000 active. AID 1030;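 also: potency is read from the fitted curve at half-maximal effect; plate controls were no enzyme wells and a reference inhibitor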
PNC assembly inh: inhibitors of perinucleolar compartment assembly. PC3M PTB-GFP, PNC prevalence imaging, 16 h; stronger effect = lower value. activity change (PNC), negative = inhibition, % at 10 µM. 3.1% of 140,000 active. AID 2417;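 active = readout at or below -70, meaning at least 70% loss of cells showing the perinucleolar compartment, a nuclear body marking cancer cells; inconclusive = readout between -30 and a set limit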;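 also: plate controls were DMSO wells for no effect and camptothecin positive control wells for full effect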
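Read-out is percentage of cells bearing a perinucleolar compartment, from automated 20x imaging of fixed, Hoechst-stained PC3M PTB-GFP cells. Cells were seeded 4 h, then exposed 16 h to compound (23 nl of library stock) in duplicate plates.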
Numbers without * were called inactive; ? = inconclusive; nt = no result given; [ ] = remark or other dose. Most compounds without a hit are left out; they make up all but 11% or so of the library. Unless noted, calls follow the shape of the dose curve; as a rule, active = well fitted inhibition curve with a large enough effect (not every such curve was filed as active); inconclusive = small, poorly fitted or top-dose-only effect, or another doubt; inactive = no such curve, though single readings can be large or run the other way. Unless noted, % is scaled to controls: 0 for no effect and ±100 for the full control effect.

SMILES	IMPase cell inh	HPGD block	IMPase Li inh	12-hLO inh	ALDH1A1 block	PNC assembly inh
COc1ccc(CNC(=O)CSc2ccsc2[N+](=O)[O-])cc1	nt	nt	4%	nt	14µM*	nt
[O-]/[N+](=C/c1ccc(F)cc1)c1ccccc1	3	-16%	-4%[38.3 µM]	3%	?	12
Nc1nc(F)cc(N2CCCCCC2)n1	nt	nt	-6%	nt	10%	nt
Cc1cccc(NC(=S)NC(NC(=O)c2ccco2)C(Cl)(Cl)Cl)c1 (configuration not stated)	6	-20%	48%[38.3 µM]	-25%	?	?
COCCn1nnnc1C(c1cc2ccc(C)cc2[nH]c1=O)N(Cc1ccco1)Cc1cccs1 (configuration not stated)	9	-16%	10%[38.3 µM]	-17%	18µM*	-24
Clc1cccc(-c2nc3ccccn3c2Nc2ccc3c(c2)OCCO3)c1	-17	nt	nt	nt	nt	nt
CCNc1ncc2nc(-c3ccc(Cl)cc3)c(=O)n(Cc3ccc(F)cc3)c2n1	nt	nt	2µM*	nt	?	nt
CC(C)[C@@H]1NC(=O)[C@H](CCCCN)NC(=O)[C@H](Cc2c[nH]c3ccccc23)NC(=O)[C@H](Cc2ccc(O)cc2)NC(=O)[C@H](C)N(C)C(=O)[C@H](Cc2ccccc2)NC1=O	10	nt	nt	-6%	nt	nt
CCc1cc(/C(Cc2ccccn2)=N\Nc2ccccc2)c(O)cc1O	nt	nt	-3%	nt	7.9µM*	nt
O=C(NC(=S)N1CCCc2ccccc21)c1ccc([N+](=O)[O-])cc1	5	-20%	11%	-5%	11µM*	?
CCCCNCC	nt	-2%	4%	-3%	6%	nt
Cc1ccc(NC(=O)CN2C(=O)S/C(=C\c3cc(C)n(-c4cccc(C(=O)O)c4)c3C)C2=O)cc1	nt	nt	nt	nt	13µM*	nt
CCOC(=O)c1c(C)[nH]c(C)c1C(=O)CSc1nc2ccccc2c(=O)n1-c1ccc(Cl)cc1	nt	-6%	3%	-2%	?	?
CCC12CCCN3CCC4(C(=C(C(=O)OC)C1)Nc1ccccc14)C32 (configuration not stated)	-10	-22%	17%[38.3 µM]	-11%	20µM*	?
CC(=O)N1CCN(c2ccc(NCc3ccc(C)s3)cc2)CC1	19	-15%	13%[38.3 µM]	11µM*	25µM*	?
O=C(c1csnn1)N1CCC2(CC1)CCN(c1ccncc1)CC2	nt	-3%	29%	0%	1%	nt
O=C(Cn1cc(S(=O)(=O)N2CCN(c3ccccc3F)CC2)c2ccccc2c1=O)Nc1ccc(F)cc1Cl	2	nt	nt	nt	nt	nt
COc1ccc(N2Cc3cccc(C(=O)NC(C)CCc4ccco4)c3C2=O)cc1 (configuration not stated)	3	?	20%[38.3 µM]	-17%	25µM*	13
O=C(NNC(=S)NC(=O)c1ccccc1[N+](=O)[O-])c1ccccc1Cl	nt	-2%	-7%	5%	-8%	?
CCCCNC(=O)C1COc2ccccc2O1 (configuration not stated)	7	16µM*	7%[38.3 µM]	-3%	5%	4
CCCn1c(-c2ccc(F)cc2)nc2c(NC3CC4CCC(C3)N4C)nc(C)nc21 (configuration not stated)	nt	?	17%	-1%	?	nt
O=C(CSc1nnc(COc2ccc(F)cc2)o1)N1c2ccccc2CCc2ccccc21	7	-14%	5%[38.3 µM]	-6%	3.2µM*	-19
O=c1c(-c2cccc(Cl)c2)nc2cncnc2n1Cc1ccccc1Cl	nt	1%	3%	0%	2%	nt
O=C(Cn1cc(C(=O)c2cccs2)c2ccccc21)NCc1ccc2c(c1)OCO2	-1	-5%	5%[38.3 µM]	-2%	14µM*	-10
Cc1c(C(=O)N2CCN(Cc3ccc4c(c3)OCO4)CC2)cccc1[N+](=O)[O-]	nt	-1%	-4%	-1%	2%	162
COCc1cc(C)nc(SCC(=O)Oc2ccccc2)c1C#N	nt	nt	11%	nt	-10%	nt
COc1ccc(OC)c(NC(=O)Cn2c(=O)n(Cc3ccco3)c(=O)c3cc(OC)c(OC)cc32)c1	0	nt	nt	nt	nt	nt
CCOc1ccc2[nH]c(=O)c(CN(Cc3ccco3)C(=O)c3ccc(Br)cc3)cc2c1	-14	-20%	6%[38.3 µM]	-25%	4.5µM*	32
Cc1cc(N2C(=O)C(O)=C(C(=O)c3cccs3)C2c2cccc(O)c2)no1 (configuration not stated)	-14	-13%	-28%[38.3 µM]	-4%	7%	?

Assay outcomes: PubChem BioAssay, National Center for Advancing Translational Sciences (NCATS)
